Laboratory results published in PubChem BioAssay AID977607 (Broad Institute, 2014).
Screen size: about 1,500 compounds; about 460 (31%) were called active. About 1% were inconclusive and are not listed.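 Rule for the calls: active = curve reaches 40% activation over neutral controls at an AC40 no higher than the top valid tested concentration; inconclusive = no clear call, values can overlap the other calls; inactive = signal moving opposite to the expected increase, and the rest.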 These entries were drawn from the full list. Entries with a potency or affinity are not part of this list.

Assay: activators of glucose-dependent insulin secretion, dose response, cell-based, INS-1E, Gaussia luciferase, luminescence, cherry-pick, set 2 (AID 977607);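 note: 0% = median of the plate neutral control wells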
Conditions: INS-1E GLuc insulin secretion reporter, 2-3 h, hits give high values; at 35 µM, 100% = signal doubled over neutral wells unless noted

Max activation, inactive:
Cc1cccc(C)c1NC(=O)C1c2ccccc2OCC(=O)N1CCCN1CCOCC1 (stereo unspecified) -19% [at 3.8 µM, 100% = signal doubled over neutral wells]
Cc1ccc(-c2nc(C#N)c(NCC3CCCO3)o2)cc1 (stereo unspecified) -16.4% [at 0.135 µM, 100% = signal doubled over neutral wells]
CCOc1ccc(Nc2oc(-c3cccc(Cl)c3)nc2C#N)cc1 -13.2% [at 0.135 µM, 100% = signal doubled over neutral wells]
CCCCC(=O)Nc1ccc(C(=O)NNC(=O)c2ccc(C)c(Br)c2)cc1 -20.4% [at 3.8 µM, 100% = signal doubled over neutral wells]
CC1CCC(C(C)C)C(OCC(O)CNC(C)c2ccccc2)C1 (stereo unspecified) 35.2%
COc1ccc2c(c1)C(C)(Cc1ccc(C(=O)c3ccccc3)cc1)C(=O)N2 (stereo unspecified) -33.7%
Cc1ccsc1/C=N/n1c(-c2ccncc2)n[nH]c1=S 18.6%
Cc1ccccc1-c1n[nH]c(=S)n1/N=C/c1c(C)nn(-c2ccccc2)c1C -18% [at 0.0016 µM, 100% = signal doubled over neutral wells]
CC(C(=O)Nc1ccc2[nH]c(=O)[nH]c2c1)N1CCN(Cc2ccc3c(c2)OCO3)CC1 (stereo unspecified) -27.3% [at 11 µM, 100% = signal doubled over neutral wells]
O=C1NC(=O)C2(CCCCC2C2CCCCC2)N1 (stereo unspecified) 32.9% [at 0.135 µM, 100% = signal doubled over neutral wells]
Cc1ccc(S(=O)(=O)N(C)c2nc3ccccc3n3c(C(C)C)nnc23)cc1 -16.3% [at 0.42 µM, 100% = signal doubled over neutral wells]
O=C(O)COc1ccccc1-c1ccccc1 -20.7% [at 3.8 µM, 100% = signal doubled over neutral wells]
Cc1ccc(C(=O)Nc2cccc(C(=O)N/N=C/c3ccc(F)cc3)c2)cc1 -21.7% [at 0.046 µM, 100% = signal doubled over neutral wells]
CCCCCCC1CCC(C(=O)Nn2c(C)nc3ccccc3c2=O)CC1 (stereo unspecified) 26.8% [at 0.015 µM, 100% = signal doubled over neutral wells]
COc1ccccc1NS(=O)(=O)c1cccc(C(=O)N/N=C/c2c(C)nn(-c3ccccc3)c2N2CCCC2)c1 -50.5%
Cc1nn(-c2ccccc2)c(N2CCCC2)c1/C=N/O -12.4% [at 0.046 µM, 100% = signal doubled over neutral wells]
